Among all 310,000 compounds or so, about 11,000 (3.5%) were called active. Where a call stands in place of a potency, no number is given. Roughly 8% stayed inconclusive and do not appear here. The full list was thinned out, with actives kept by preference. Values without a mark were called inactive. Calls come from the whole dose curve; as a rule, active = well fitted inhibition curve with a large enough effect; inconclusive = small, poorly fitted or top-dose-only effect, or effect the other way; inactive = flat fitted curve, though single readings scatter.
Test: VP16 counterscreen qHTS for inhibitors of ROR gamma transcriptional activity;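 note: Gal4-VP16 expression switched on by copper sulfate through the metallothionein promoter; nearly all actives have a fitted effect of over 50% in size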
Conditions: Drosophila S2 Gal4-VP16 UAS-luciferase, luminescence, 20 h; series mostly up to 53.6 µM
Potency is the fitted concentration of half-maximal effect.

Row | SMILES | Potency | activity, negative = inhibition
1 | COc1ccc(-c2nnc(SCC(=O)c3cccs3)o2)c(OC)c1 | inactive | –
2 | Cc1cc(C)n(-c2cc(Oc3ccccc3)ncn2)n1 | inactive | –
3 | Cc1ccc(-n2nc3cc(Cl)c(NC(=O)c4ccco4)cc3n2)cc1 | inactive | –
4 | Cc1ccnc(NS(=O)(=O)c2ccc(NC(=O)c3ccc(S(=O)(=O)N4CCOCC4)cc3)cc2)n1 | inactive | –
5 | CCn1c(=S)[nH]c2sc3c(c2c1=O)CCCCC3 | 1.12 µM (active) | –
6 | COc1ccc2c(c1OC)C(=O)N(c1ccc(O)cc1)C2 | inactive | –
7 | Cc1nc2sc3c(c2c(=O)n1NC(=O)CCl)CCCC3 | inactive | –
8 | COC(=O)c1cc(NS(=O)(=O)c2ccc3c(c2)c(=O)n(C)c(=O)n3C)cc(C(=O)OC)c1 | inactive | –
9 | C=C1C(=O)C23C(O)C1CCC2[C@]12COC3(O)C(O)C1C(C)(C)CC[C@H]2O (stereo partly specified) | 2.51 µM (active) | –
10 | COc1cccc(NC(=O)CN(C)C(=O)Cc2ccc(Cl)cc2Cl)c1 | inactive | –
11 | Cc1ccc2c(c1)N(CC(=O)N1CCOCC1)C(=O)CO2 | inactive | –
12 | Cc1[nH]nc(-c2ccc(OCc3cnn(-c4ccccc4)c3)cc2O)c1Oc1ccc(Cl)cc1 | 3.98 µM (active) | –
13 | O=c1c2ccccc2nc2n1C(CSc1ccc(F)cc1)CN2 (stereo unspecified) | inactive | –
14 | Cc1ccc(S(=O)(=O)c2ccc(Oc3ccccc3)cc2)cc1 | inactive | –
15 | COc1cc(/C=N/O)cc(Br)c1OS(=O)(=O)c1ccc(C)cc1 | 11.2 µM (active) | –
16 | Cc1n[nH]c(=O)nc1N/N=C/c1cccs1 | 11.2 µM (active) | –
17 | CC(=O)N(C)c1ccc(NC(=O)Nc2cccc3ccccc23)cc1 | inactive | –
18 | CCN(CC)c1ccc(C(=O)NNC(=O)CCc2nc3ccccc3c(=O)[nH]2)cc1 | inactive | –
19 | O=C(NCCCN1CCOCC1)c1ccc2c(c1)N(Cc1cccc(F)c1)C(=O)c1ccccc1S2 | inactive | –
20 | CCCCN1CCNC1=S | inactive | –
21 | Cc1cc(C)cc(N(CC(=O)NC2CCCC2)C(=O)CCC(=O)Nc2cc(C)on2)c1 | inactive | –
22 | CCCCCCC(=O)N(O)C1CC(=O)N(c2ccccc2)C1=O (stereo unspecified) | 5.01 µM (active) | –
23 | CCCOC(=O)Nc1sc2c(c1C(=O)OCC)CCC2 | inactive | –
24 | O=S1(=O)N=C(N(CCO)/N=C/c2ccccc2F)c2ccccc21 | inactive | –

Row | SMILES | Potency | activity, negative = inhibition
25 | O=C(NC1CCCCC1)c1ccc2c(=O)n(CC3CCCO3)c(=O)[nH]c2c1 (stereo unspecified) | inactive | –
26 | Cn1c(=O)c(=O)n(C)c2cc(S(=O)(=O)CCC(=O)N3CCCCC3)ccc21 | inactive | –
27 | C/C(=N\NC(=O)C(N)=O)c1ccc2c(c1)OCCO2 | inactive | –
28 | CC(C)c1ccc(S(=O)(=O)NC2CCCC2)cc1 | inactive | –
29 | N#CCSc1nc(-c2ccccc2)nc2ccc(F)cc12 | inactive | –
30 | Cc1ccc(Cn2c(NC(=O)c3ccco3)nc3ccccc32)cc1 | 1.58 µM (active) | –
31 | C=Cn1cc[n+](CC(=O)c2ccc(OC)c(OC)c2)c1 | inactive | –
32 | COc1cccc(NC(=O)CCc2nnc3ccc(N4CCC(C)CC4)nn23)c1 | inactive | –
33 | COc1ccc(C(=O)NC(=S)Nc2ccc(Cl)cn2)cc1OC | 12.6 µM (active) | –
34 | CCOc1ccc(C(C(=O)NC2CCCC2)N(C(=O)c2snc(C(N)=O)c2N)C2CCCC2)cc1 (stereo unspecified) | inactive | –
35 | CCN1C(=S)N[C@@H](c2cccc(C(F)(F)F)c2)C(C(=O)OC)=C1C | inactive | –
36 | COc1cccc(-c2noc(C3CCCN(C(=O)c4ccc(F)cc4)C3)n2)c1 (stereo unspecified) | inactive | –
37 | C/C(=N\Nc1nncc2ccccc12)c1ccc(Cl)c([N+](=O)[O-])c1 | inactive | –
38 | CC(C)(COC(=O)Nc1ccccc1)COC(=O)Nc1ccccc1 | inactive | –
39 | COC(=O)C1(O)CC(C(C)C)=NN1C(=O)c1ccc(Cl)cc1 (stereo unspecified) | inactive | –
40 | COc1cc2c(C(=O)O)c(C)n(C)c2c2ccccc12 | inactive | –
41 | O=C(Cc1cccc2ccccc12)NCCC1=CCCCC1 | inactive | –
42 | N#Cc1ccc(C(=O)Nc2cccc3cccnc23)c(F)c1 | inactive | –
43 | COc1ccc(C(=O)Nc2ccc(C3(C#N)CCCC3)cc2)cc1OC | inactive | –
44 | O=C(NCCOc1ccccc1)c1ccccc1 | inactive | –
45 | CCN1CC(CN(C)Cc2nc(-c3ccc(Cl)cc3)no2)CC1=O (stereo unspecified) | 10 µM (active) | –
46 | COc1ccc(/C=N/NS(=O)(=O)c2ccc(NC(C)=O)cc2)cc1 | inactive | –
47 | Cc1ccc(S(=O)(=O)NCc2ccc(C(=O)NC3CCC(C)CC3)cc2)cc1 (stereo unspecified) | inactive | –
48 | Cc1ccccc1C(=O)NC(=S)Nc1ccc(N2CCN(C(=O)c3ccccc3)CC2)cc1 | 5.62 µM (active) | –

Row | SMILES | Potency | activity, negative = inhibition
49 | CCOC(=O)c1c(C)[nH]c(C)c1S(=O)(=O)N(C)CC(=O)Nc1ccccc1C | inactive | –
50 | Clc1cccc(CN2COc3c(cc(Cl)c4cccnc34)C2)c1 | 1.41 µM (active) | –
51 | COc1ccc(CSc2nnnn2-c2ccc(C(=O)O)cc2)cc1 | inactive | –
52 | CN(C)CCn1c(=S)[nH]c2ccc(Cl)cc2c1=O | inactive | –
53 | COC(=O)Cc1ccc(NC(=S)NCc2ccccc2)cc1 | 31.6 µM (active) | –
54 | CCOc1ccc(N(CC)S(=O)(=O)c2cccc3nsnc23)cc1 | inactive | –
55 | NC(=O)c1cc(S(=O)(=O)N2CCCC2)ccc1OCc1ccc(F)cc1 | inactive | –
56 | O=C(CNC(=O)c1cccnc1)N/N=C/c1cccnc1 | inactive | –
57 | CSc1nnc(C2CCCN(CC(=O)Nc3ccccc3N3CCOCC3)C2)n1C(C)C (stereo unspecified) | inactive | –
58 | COc1ccc(Cl)cc1C(=O)NNC(=S)NC1CCCC1 | inactive | –
59 | Cc1nc2cc3c(cc2s1)OCO3 | inactive | –
60 | CCOC(=O)C(Cc1ccccc1)NC(=O)CCC(=O)c1ccc(OC)cc1 (stereo unspecified) | inactive | –
61 | CC1CC(C)(C)NC(=S)N1CCC(=O)N1CCN(Cc2ccccc2)CC1 (stereo unspecified) | inactive | –
62 | O=c1[nH]c(/C=C\c2cccc(C(F)(F)F)c2)nc(O)c1[N+](=O)[O-] | inactive | –
63 | CC(C)OCCCNc1ncnc2c1[nH]c1ccc(F)cc12 | 2.82 µM (active) | –
64 | CC(=O)c1ccc(N2CCN(CC(=O)Nc3ccccc3N3CCOCC3)CC2)cc1 | – | -11.4% [at 10 µM]
65 | Cc1cc(C)cc(C(=O)OCC(=O)NCCNC(=O)COC(=O)c2cc(C)cc(C)c2)c1 | 0.0891 µM (active) | –
66 | COc1ccc(-c2nnc(NC(=O)CS(=O)(=O)c3ccc(Cl)cc3)o2)c(OC)c1 | inactive | –
67 | COc1ccc(CN2C(=O)C(C)S/C2=N/N=C/c2ccco2)cc1 (stereo unspecified) | inactive | –
68 | C=C1CCN(C(CC(C)C)C(=O)N2CCOCC2)S(=O)(=O)c2ccccc21 (stereo unspecified) | inactive | –
69 | CN(C)c1ccc(/C=C2\NC(=S)N(Cc3ccccc3)C2=O)cc1 | 11.2 µM (active) | –
70 | Cc1ccc(C)c(N2CCN(C(=O)CCCCn3c(=O)[nH]c4ccccc4c3=O)CC2)c1 | inactive | –
71 | CN(C)S(=O)(=O)c1ccc(NC(=O)N2CCOCC2)cc1 | inactive | –

Source: PubChem BioAssay AID2546 (National Center for Advancing Translational Sciences (NCATS), 2010)
